# Measurements from PubChem BioAssay AID463173 (ICCB-Longwood Screening Facility, Harvard Medical School, 2010).
# In all, about 52,000 compounds went through this assay and about 4,300 (8.3%) were called active. Rule as the data show it: active = survival mostly below about 52% (no sharp cut-off); inactive = mostly above about 56%. Shown is part of a subset that was picked to be rich in actives.
# Test system: DeltatarO mutant
# Test: S. aureus survival, RN4220 and DeltatarO strains – OD600, teichoic acid synthesis inhibitors, primary screen (AID 463173)
# Conditions: S. aureus RN4220 wild type/DeltatarO growth, OD600, 18 h, hits give low values, screened at 18.75 µg/mL (by protocol)
row,SMILES,survival
1,Cc1ccc(Cn2c(CNS(=O)(=O)c3ccc(F)c(Cl)c3)nc3cccnc32)cc1,126% (inactive)
2,Cc1ccc(NC(=O)CSc2nc3c(oc4ccccc43)c(=O)n2Cc2ccco2)cc1,70% (inactive)
3,CCc1ccc(NC(=O)c2ccc(CN3CC(=O)N4CCCCC4C3=O)cc2)cc1 (centres undefined),66% (inactive)
4,Cc1ccc2occ(CC(=O)N(Cc3ccc(Cl)cc3)C3CCS(=O)(=O)C3)c2c1 (centres undefined),64% (inactive)
5,Cc1ccc(OCCCCn2c(-c3ccc(Cl)cc3)nc3ccccc3c2=O)cc1,68% (inactive)
6,N#CC(C#N)=Cc1cn(-c2ccccc2)nc1-c1ccccc1,68% (inactive)
7,COC(=O)c1cc2oc3ccccc3c2n1Cc1nc(-c2ccc(Cl)cc2)oc1C,91% (inactive)
8,CC1N=C2c3ccccc3N=C(SCC(=O)NCCc3ccccc3)N2C1=O (centres undefined),52% (active)
9,CCOc1ccc(NC(=O)c2ccc(F)c(S(=O)(=O)N(CC)Cc3ccccc3)c2)cc1,78% (inactive)
10,Cc1oc(-c2ccccc2F)nc1CSCC(=O)N1CCN(c2ccccc2)CC1,62% (inactive)
11,Cc1oc(-c2cccc(Cl)c2)nc1Cn1c(SCc2ccc(F)cc2)nc2cccnc21,85% (inactive)
12,COc1ccc(Cn2ccn(Cc3cccc(Cl)c3)c(=O)c2=O)cc1,112% (inactive)
13,COc1ccccc1-c1noc(-c2ccc(NCc3ccccc3)c([N+](=O)[O-])c2)n1,35% (active)
14,CCSc1nsc(NC(=O)Nc2cccc(OC)c2)n1,96% (inactive)
15,CCC(C)S(=O)(=O)c1oc(-c2cccs2)nc1S(=O)(=O)c1ccccc1 (centres undefined),53% (inactive)
16,O=C(CN1C(=O)C(c2ccc(F)cc2)=NC12CCCCCC2)Nc1ccc(F)c(Cl)c1,40% (active)
17,CCOC(=O)c1ccc(N2C(=O)c3n[nH]c(-c4ccco4)c3C2c2ccc(C)cc2)cc1 (centres undefined),69% (inactive)
18,CCCCC(CC)C(=O)Nc1nnc(C(C)C)s1 (centres undefined),91% (inactive)
19,COc1ccccc1/C=C/C(=O)Nc1nc2n(n1)C(c1ccc(F)cc1)C=C(c1ccccc1)N2 (centres undefined),65% (inactive)
20,CCOC(=O)c1nc(Nc2ccccc2C)c2ccccc2n1,49% (inactive)
21,COc1ccc(NC(=O)CSc2nnc(NC(=O)Nc3ccccc3)s2)c(OC)c1,47% (active)
22,O=C(c1ccccc1Cl)N1CCCCC1CCN1CCCCC1 (centres undefined),100% (inactive)
23,Cc1ccc(Cl)cc1N1CCN(C(=O)c2c(C)oc3ncnc(N4CCOCC4)c23)CC1,89% (inactive)

row,SMILES,survival
1,O=C(NCC(=O)N1CCCCC1)c1ccccc1,97% (inactive)
2,CCOC(=O)C1CCCN(C(=O)Cn2ncc3c(C)n(Cc4ccc(Cl)cc4)c(C)c3c2=O)C1 (centres undefined),59% (inactive)
3,COC(=O)c1ccccc1NC(=O)Cn1cnc2sc(C)c(S(=O)(=O)N3CCC(C)CC3)c2c1=O,59% (inactive)
4,COc1cccc(NC(=O)CCNS(=O)(=O)c2ccc3c(c2)oc(=O)n3C)c1,90% (inactive)
5,CCc1nnc(NC(=O)c2sc3nc4ccc(OC)cc4cc3c2N)s1,77% (inactive)
6,COc1ccc2oc(=O)c(C(=O)Nc3cccc(C(=O)O)c3)cc2c1,50% (active)
7,CSc1nnc2n(-c3cccc(C)c3)c(=O)c3c4c(sc3n12)CCCC4,66% (inactive)
8,COc1ccc(NC(=O)c2c(NCc3ccc(OC)c(OC)c3OC)sc3c2CCC3)c(OC)c1,83% (inactive)
9,Cc1cccc(N2CCN(C(=O)c3cn(C4CCCCC4)c(=O)c4c3c3ccccc3n4C)CC2)c1C,115% (inactive)
10,CCn1c(SCC(=O)c2ccc(Br)cc2)nnc1-c1ccncc1,99% (inactive)
11,CCn1nnc2cc(C(=O)Nc3cccc(C)c3C)ccc21,72% (inactive)
12,CCOC(=O)c1cnc2c(Cl)c(Cl)ccc2c1NCCN1CCOCC1,42% (active)
13,O=S(=O)(NCC(c1cccs1)S(=O)(=O)c1ccccc1)c1ccccc1 (centres undefined),115% (inactive)
14,O=C(O)Cn1ccc(=O)[nH]c1=O,96% (inactive)
15,N#C/C(=C/c1ccc(Cl)cc1)c1nc(-c2ccc(Br)cc2)cs1,65% (inactive)
16,CCOc1ccc(C2Nc3ccccc3-c3nnc(SCc4ccccc4)nc3O2)cc1OC (centres undefined),50% (inactive)
17,CC(=O)Nc1nonc1-c1nnc(SCC(=O)Nc2ccc(F)cc2F)n1-c1ccccc1,13% (active)
18,Cn1c(SCc2ccc(F)cc2)nc2ccc(C(=O)NCc3cccc(Cl)c3)cc21,56% (active)
19,O=C(CSc1nccn1Cc1ccc(Cl)cc1)Nc1ccc2c(c1)OCCO2,94% (inactive)
20,CCOc1ccc(CNC(=O)Cc2ccc(NC(=O)N3CCSc4ncccc43)cc2)cc1,96% (inactive)
21,CC1CCN(C(=O)CSc2c3c(nc4cc(Cl)ccc24)CCCC3)CC1,5% (active)
22,COc1ccc(Cn2ccc3nc(C)c(C(=O)Nc4ccc(F)cc4)cc3c2=O)cc1,20% (active)
23,Cc1ccc(CN2CCC(CNc3ncnc4onc(-c5ccc(Cl)cc5)c34)CC2)cc1,80% (inactive)

row,SMILES,survival
1,CN(C(=O)c1nn(C)c2c1COc1ccccc1-2)c1cccc(C(F)(F)F)c1,81% (inactive)
2,CCOC(=O)C1=C(CN2CCN(c3cccc(OC)c3)CC2)NC(=O)NC1c1ccc(OC)cc1 (centres undefined),88% (inactive)
3,Cc1ccc2nc(-c3ccc(NC(=O)COc4ccccc4)cc3)sc2c1,68% (inactive)
4,CCc1nnc(NC(=O)c2nc(S(=O)(=O)Cc3ccc(C)cc3)ncc2Cl)s1,42% (active)
5,CC(C(=O)NCc1ccccc1)n1ccc2cc(S(=O)(=O)N3CCCC3)ccc21 (centres undefined),20% (active)
6,CCOCCCNC(=O)C(c1ccccc1)N1Cc2ccccc2C1=O (centres undefined),96% (inactive)
7,CC(C)(C)OC(=O)N1CCC(c2c(C(=O)Nc3cccc(C(F)(F)F)c3)cnn2-c2ccc(F)cc2F)CC1,61% (inactive)
8,Cc1cccc(Nc2c(-c3ccsc3)nc3nc(C)cc(C)n23)c1,130% (inactive)
9,N#Cc1ccc(C(=O)NCc2ccc3c(c2)CCN3C(=O)c2ccc(F)cc2)cc1,83% (inactive)
10,CC(C)(C)c1ccc(OCC(=O)Nc2ccc(C(=O)OC3CCCCC3)cc2)cc1,71% (inactive)
11,CN(C)C(=O)Cn1nc(-c2ccccc2)c2ccccc2c1=O,92% (inactive)
12,c1ccc(-c2nc(-c3cccnc3)no2)cc1,98% (inactive)
13,O=C(Cn1c(=O)nc(-c2ccccc2)c2cc(Cl)ccc21)NCc1ccccc1,83% (inactive)
14,CCc1nnc(NC(=O)c2nc(SC)ncc2Cl)s1,109% (inactive)
15,O=c1c2cn[nH]c2nc(SCc2cccc(Br)c2)n1-c1ccc(Cl)cc1,122% (inactive)
16,CCOC(=O)c1c(-c2ccccc2)oc2ccc(OCc3cccc(Br)c3)cc12,38% (active)
17,Cn1c(CNC(=O)CSc2n[nH]c(-c3ccccc3Cl)n2)nc2ccccc21,75% (inactive)
18,O=C(NCc1ccccc1)C(c1ccco1)N(C(=O)c1csnn1)c1ccccc1 (centres undefined),81% (inactive)
19,COc1ccc(CC(=O)Nc2sc3c(c2C(=O)Nc2c(C)cccc2C)CCCCC3)cc1,47% (active)
20,CCOc1ccc2nc(N3CCC(C(=O)Nc4ccccc4CC)CC3)sc2c1,70% (inactive)
21,COc1ccccc1OCCCCn1c(-c2ccc(Cl)cc2)nc2ccccc2c1=O,59% (inactive)
22,COc1ccc(-c2nnc(SCc3cccc(Cl)c3)o2)cc1,22% (active)
23,NCC1Cc2ccccc2O1 (centres undefined),103% (inactive)

row,SMILES,survival
1,CCCOC(=O)c1c(NC(=O)C2c3ccccc3Oc3ccccc32)sc2c1CCC(C)C2 (centres undefined),82% (inactive)
2,CCN1CCN(CCCNC(=O)Cn2nc(C)n3c(cc4cc(C)ccc43)c2=O)CC1,98% (inactive)
3,Cc1cccc(N2CCN(C(=O)c3ccc4c(Cl)c5c(nc4c3)CCCC5)CC2)c1C,93% (inactive)
4,CCS(=O)(=O)N1CCc2cc(C(=O)Nc3cc(C)cc(C)c3)ccc21,80% (inactive)
5,O=C(NCCc1ccc(Cl)cc1)c1ccc2c(c1)N(Cc1ccc(F)cc1)C(=O)CS2,37% (active)
6,CCOc1ccc(NC(=O)c2cc3cc4ccc(C)cc4nc3o2)cc1,83% (inactive)
7,CCCOc1cccc(C(=O)N(Cc2ccc(C)o2)C2CCS(=O)(=O)C2)c1 (centres undefined),90% (inactive)
8,COc1ccc2c(c1)CC(C(=O)NCCN1CCN(c3cccc(C)c3C)CC1)CO2 (centres undefined),76% (inactive)
9,O=C(CC(c1cccs1)N1Cc2ccccc2C1=O)Nc1ccccc1F (centres undefined),78% (inactive)
10,Cc1ccc(C#N)c(SCC(=O)O)n1,91% (inactive)
11,COc1ccccc1NC(=O)C1=C(C)Nc2nc(SCc3ccccc3)nn2C1c1ccccn1 (centres undefined),65% (inactive)
12,N#Cc1cc2nc3c(nc2cc1C#N)-c1cccc2cccc-3c12,85% (inactive)
13,COc1ccc(OC)c(CCNC(=O)C2=C(C)C(=O)OC23CCC(C)CC3)c1 (centres undefined),86% (inactive)
14,COc1ccc(C(=O)Nc2nnc(S(=O)(=O)N3CCCCCC3)s2)cc1OC,80% (inactive)
15,COc1ccc(CNC(=O)Nc2ccc3c(c2)N(C)C(=O)c2ccccc2S3)cc1OC,61% (inactive)
16,COc1ccccc1NC(=O)CSc1nc(-c2ccc(C)cc2)nc2c1Cc1c(CO)cnc(C)c1O2,49% (active)
17,CCOC(=O)CNC(=O)Nc1cc(C(=O)NCc2ccccc2OC)ccc1N1CCCC1,80% (inactive)
18,COc1ccc(CN2CCc3nc(N4CCN(c5ccc(F)cc5)CC4)ncc3C2)c(OC)c1OC,119% (inactive)
19,Clc1ccccc1CNc1ncnc2c1nc1n2CCCC1,97% (inactive)
20,CCCCCS(=O)(=O)c1oc(-c2cccs2)nc1S(=O)(=O)c1ccc(C)cc1,3% (active)
